D3 antag – antagonists of human D3 dopamine receptor; 2.5% of 360,000 active; P35462; D3R cells, DiscoveRx beta-arrestin luminescence, antagonist mode; stronger effect = lower value; max response, negative = inhibition, %; in the data active means max response below about -50%; inconclusive means no clear call, values can overlap the other calls; further: on the % scale 0 is the no-effect control and ±100 the full control effect
Target sequence (P35462 whole entry, looked up): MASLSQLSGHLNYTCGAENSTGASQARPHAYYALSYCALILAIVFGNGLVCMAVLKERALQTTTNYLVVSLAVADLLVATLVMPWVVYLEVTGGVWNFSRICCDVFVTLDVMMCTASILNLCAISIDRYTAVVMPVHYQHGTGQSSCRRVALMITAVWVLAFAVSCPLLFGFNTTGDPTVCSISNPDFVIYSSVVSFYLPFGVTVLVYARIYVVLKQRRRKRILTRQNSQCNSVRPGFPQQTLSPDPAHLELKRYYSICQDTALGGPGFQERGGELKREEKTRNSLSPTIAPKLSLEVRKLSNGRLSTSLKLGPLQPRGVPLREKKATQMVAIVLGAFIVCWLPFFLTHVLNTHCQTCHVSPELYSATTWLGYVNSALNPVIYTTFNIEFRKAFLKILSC
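Cells plated overnight at 1500 cells/well, then exposed to library compounds with dopamine controls for 90 minutes at 37 degrees C. DiscoveRx reagent added for 30–60 minutes at room temperature; luminescence read, quantitative HTS format.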
TDP1 cell noCPT – qHTS for Inhibitors of human tyrosyl-DNA phosphodiesterase 1 (TDP1): qHTS in cells in absence of CPT; DT40 Tdp1-/- hTDP1 cells, no CPT, ATP luminescence, 48 h; Potency, µM (top dose mostly 46.2 µM), without a hit: top-dose activity change, negative = growth inhibition, usual class: inhibitors; 15% of 420,000 active; further: potency means the concentration at half of the fitted maximal effect; on the % scale 0 is the no-effect control and ±100 the full control effect; nearly all actives have a fitted effect of over 55% in size
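Chicken DT40 Tdp1-/- cells stably complemented with human TDP1 were seeded at 400 cells/well with DMSO in place of 20 nM camptothecin. After compound pinning, cells grew at least 48 hr at 37 °C; viability read by CellTiter-Glo luminescence.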
DRD3 agonist – D3 dopamine receptor (human) agonism | P35462 | D3R DiscoveRx beta-arrestin cells, luminescence, 90 min | max activation, % | 0.58% of 410,000 active | AID 652048; in the data active means max activation above about 30%; further: 0% is about no effect
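Agonist mode: compounds and dopamine controls were applied to plated cells for 90 min at 37 degrees C after an overnight attachment at 1500 cells/well. Luminescent read-out followed 30 - 60 minutes at room temperature with DiscoveRx detection reagent.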
TDP1 cell CPT – DT40-hTDP1 cell growth loss with CPT | chicken DT40 Tdp1-/-;hTDP1 cells + 20 nM CPT, ATP luminescence, 48 h | 12% of 420,000 active | Potency, µM (highest dose often 46.2 µM), for inactives: at the top dose activity change, negative = growth inhibition, hits mostly inhibitors; further: potency means the concentration at half of the fitted maximal effect; on the % scale 0 is the no-effect control and ±100 the full control effect; nearly all actives have a fitted effect of over 55% in size
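Chicken DT40 Tdp1-/- cells stably complemented with human TDP1 were seeded at 400 cells/well in medium containing 20 nM camptothecin, exposed to pin-transferred compounds, and grown at 37 °C for at least 48 hr. Viability was read as ATP luminescence.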
ClpP mod – qHTS Assay for Activators of ClpP; ATP-dependent Clp protease proteolytic subunit (Bacillus subtilis (strain 168)), P80244; purified B. subtilis ClpP, FRET peptide cleavage, 20 min; Potency, µM (series often up to 57.5 µM), for the others: top-dose activity change, negative = active; AID 651965, 2013; 1.9% of 340,000 active; active means well fitted falling curve with a large enough effect; inconclusive means small, poorly fitted or top-dose-only effect; inactive means no such curve, though single readings can be large or run the other way; further: potency means the concentration at half of the fitted maximal effect; the source files actives as falling curves though it sought activators and does not explain the sign; nearly all actives have a fitted effect of over 65% in size
Target sequence (P80244 whole entry, looked up): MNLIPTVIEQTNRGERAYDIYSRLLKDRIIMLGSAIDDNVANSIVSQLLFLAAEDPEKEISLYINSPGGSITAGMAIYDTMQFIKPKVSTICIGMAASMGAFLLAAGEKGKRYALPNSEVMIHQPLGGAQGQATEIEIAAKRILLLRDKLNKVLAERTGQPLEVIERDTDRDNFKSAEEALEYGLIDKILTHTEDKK
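ClpP 10 microg/mL final, pH 8 Tris/KCl buffer with BSA, glycerol, Tween-20; compound pinned in; FRET-FV substrate; RT 20 min; Ex320/Em430; ΔFRET vs ADEP 5.8 microM, DMSO, no enzyme.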
IL1B secr inh – inhibitors of inflammasome signaling (IL-1 beta secretion); THP-1 LPS/ATP IL-1B secretion, AlphaLISA, 16 h; stronger effect = lower value; activity change, % at 57.5 µM; 4.7% of 360,000 active; AID 743279; in the data active means activity change below about -50%; inconclusive means mostly about -30% to -49%; further: on the % scale 0 is the no-effect control and ±100 the full control effect
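THP-1 cells pretreated 1 hr with compounds (up to 57.5 uM final), then stimulated with LPS (250 ng/mL final) plus ATP (1.25 mM final); secreted IL-1B measured by AlphaLISA after 16 hr, decreased signal indicating inhibition.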
* hit, by the source's call; ? = inconclusive; . = no result shown; ! = a repeat was not active; [ ] = another dose, or the depositor's remark. Rows were chosen to be rich in hits. Some 21% of all compounds tested hit in one or more screens of this group. Unless noted, the call rests on the fitted dose curve; in most records, active means well fitted inhibition curve with a large enough effect; inconclusive means small, poorly fitted or top-dose-only effect; inactive means flat fitted curve, though single readings scatter.

SMILES	D3 antag	TDP1 cell noCPT	DRD3 agonist	TDP1 cell CPT	ClpP mod	IL1B secr inh
O=C(NCCCn1ccnc1)c1ccc(-c2cccc(Cl)c2Cl)o1	?	?	-31.0	18.4µM*	-0.9%	-26.4
COc1ccccc1CNC(=O)c1ccc2c(c1)N(Cc1c(F)cccc1Cl)C(=O)CS2	.	?	4.7	?	-2.3%	.
COc1ccc(/C=N/Nc2nncn2N)cc1Br	-18.6	?	-10.3	?	15.8µM*	?
CN(Cc1ccccc1)c1nc(CN2CCOCC2)nc2scc(-c3ccccc3)c12	-2.6	16.4µM*	-7.7	?	-2.6%	-13.7
O=[N+]([O-])c1ccc(-c2nc(C(Cl)Cl)c3ccccc3n2)cc1	-59.4*	0.164µM*	-13.1	0.146µM*	.	118.2
COc1ccc2c(c1)c(CC(=O)Nc1ccccc1OC)c(C)n2C(=O)c1ccc(Cl)cc1	-4.0	?	-7.2	?	.	0.0
COc1ccc(N(C(=O)c2cccc(C)c2)S(=O)(=O)c2ccc(C)cc2)cc1	.	?	-21.4	18.4µM*	0.7%	.
COc1ccc(C2NC(=O)CCC2[N+](=O)[O-])cc1 (configuration not stated)	-1.3	0.9%	0.5	18.6%	0.9%	12.5
O=S(=O)(NCCc1ccccc1)c1cnc(Cl)c(Br)c1	21.7	-12.5%	-5.8	-11.5%	-0.2%	-89.6*
COc1cc(CCCN2C(=S)NC[C@H]2Cc2ccc(O)cc2)cc(OC)c1OC	0.0	14.6µM*	0.9	?	0.8%	2.0
O=C(O)c1cccc(Nc2ccncc2[N+](=O)[O-])c1	0.0	18.4µM*	9.8	?	.	-6.8
CCCCNC(=O)Cn1nnc(-c2ccccc2)c1COc1ccc(C(C)=O)cc1	-10.0	?	0.5	-26.2%	-1.8%	0.6
O=C(NCc1ccncc1)c1ccc(-c2ccc(F)c(F)c2)c2ccoc12	6.9	6.51µM*	1.1	4.11µM*	4.3%	-16.0
CCOc1ccc(S(=O)(=O)Nc2cccc(C(=O)N3CCN(c4ccc(OC)cc4)CC3)c2)cc1	42.0	-24.8%	1.0	-12.3%	-0.2%	-8.5
COc1ccc(C2CC(=O)N(CC(=O)Nc3cc(C)ccc3C)c3ccccc3S2)cc1 (configuration not stated)	.	.	2.3	.	0.3%	.
CC(C)(Oc1ccc(Cl)cc1)C(=O)Nc1nnc2n1CCS2	.	18.4µM*	-2.0	?	-3.7%	.
Cc1cc(C(=O)COc2ccccc2C(N)=O)c(C)n1C	0.3	?	-0.5	-6.5%	28.2µM*	-4.2
NC(=S)NNc1cc(Cl)cc(Cl)c1	-0.7	?	-1.2	13µM*	0.5%	-3.3
CCC(C)NC(=O)CNC(=S)N(Cc1ccccc1F)C1CCCCC1 (configuration not stated)	3.4	?	3.3	3.1%	.	-0.9
OC(c1ccccc1)(c1ccccc1)C1CCN(CCCOc2cccc(OC(F)(F)F)c2)CC1	-80.5*	16.4µM*	-13.5	16.4µM*	3.3%	-51.0*
Clc1ccc(CSc2nccn2Cc2ccccc2)cc1	-27.9	16.4µM*	1.4	?	-2.8%	-73.1*
CCc1ccc2nc(NC(=O)Cn3cnc4ccccc4c3=O)sc2c1	1.9	?	4.0	?	-4.1%	0.0
CN(C)CCOC1c2ccccc2C=Cc2ccccc21	?	-22.4%	-13.1	-9.9%	.	-13.5
Cc1cc(N/N=C/c2ccc(N(C)C)cc2)c2ccccc2n1	11.7	?	-3.7	0.7%	4.0%	-15.0
COc1ccc(/C=C/C(=O)C2CC2)cc1Cn1nc(C)c([N+](=O)[O-])c1C	1.5	?	0.9	?	.	-110.1*
SMILES	D3 antag	TDP1 cell noCPT	DRD3 agonist	TDP1 cell CPT	ClpP mod	IL1B secr inh
Cc1ccc(-c2nc3c4ccccc4n(CC(=O)N4CCN(c5ccc(F)cc5)CC4)c(=O)n3n2)cc1	.	-15.9%	-4.5	-7.0%	-3.6%	.
CCC(CC)C1C(C#N)=C(N)SC(N)=C1C#N	-60.0*	-20.4%	-0.5	-21.1%	0.0%	17.2
O=C(c1cc(-c2ccccc2Cl)nc2ccccc12)N1CCN(c2ccccc2O)CC1	10.0	?	14.6	18.4µM*	0.6%	-70.3*
O=C(CCc1nnc(Cc2ccc(-c3ccccc3)cc2)o1)NCCc1cccnc1	30.1	18.4µM*	2.4	?	-0.2%	0.0
CC(=O)c1cccc(S(=O)(=O)N2CCC(C(=O)Oc3ccc(-c4nnco4)cc3)CC2)c1	2.5	0.5%	6.0	-0.4%	.	2.1
CCOC(=O)c1ccccc1NC(=O)N(C)CCc1c(C)nn(CC)c1C	.	16.4µM*	2.4	20.6µM*	-25.0%	.
CC(C)=CC(=O)N1CCC(Oc2cccc(C(=O)NCc3ccccn3)c2)CC1	-9.1	?	0.8	-20.9%	-4.0%	-0.7
Cc1ccc(NC(=O)NCC2CCN(Cc3cc(C)ccc3Cl)CC2)c(C)c1	-12.9	?	-16.5	?	0.8%	8.8
Cc1cccc(N2CCN(C(=O)NC3CCCCC3)CC2)c1C	3.2	-18.5%	-4.3	?	0.2%	-55.7*
COc1ccc(NC(=O)c2c(NCc3ccc(C)o3)sc3c2CCCCC3)c(OC)c1	.	18.4µM*	-3.7	9.2µM*	0.9%	.
COc1cc(O)c2c(c1)C(=O)c1cc(C)cc(O)c1C2=O	.	-17.6%	.	-0.4%	.	.
COc1ccc(-c2ccc(CCC(=O)O)n2CC2CCCO2)cc1 (configuration not stated)	-9.1	?	-3.3	5.6%	.	18.2
Cn1cc(S(=O)(=O)c2cccc(Cl)c2)c(=O)c2cc(F)c(N3CCCCCC3)cc21	.	-15.1%	2.1	-8.9%	?	.
Cc1ccc2nc(N3CCC(C(=O)N4CCN(c5cccc(C)c5C)CC4)CC3)[nH]c2c1	.	5.8µM*	-2.9	2.91µM*	-0.3%	.
CCOc1ccc(C(=O)NCCS(=O)(=O)N2CCN(c3ccccc3F)CC2)cc1OCC	.	?	-5.5	-3.0%	0.5%	.
CCCn1c(Sc2nc3c(c(=O)[nH]c(=O)n3C)n2CCC)nc2c1c(=O)[nH]c(=O)n2C	-57.1*	-25.8%	0.0	-27.7%	-2.0%	40.8
COc1ccccc1NC(=O)CCN1C(=O)c2ccccc2C1=O	1.5	-1.3%	2.0	3.0%	-0.3%	-16.3
NS(=O)(=O)c1ccc(NC(=O)C2Cc3ccccc3N2C(=O)c2ccccc2)cc1 (configuration not stated)	.	-3.1%	-5.7	4.8%	0.0%	.
O=C(Nc1cccc(Br)c1)N1CCN2CCCCC2C1 (configuration not stated)	.	?	-9.7	0.0%	1.0%	.
